Here are results for 5 molecules from PubChem BioAssay (NCATS).

Structures are written as SMILES. Results filed as inconclusive are left out. The source made the active and inactive calls. Unless noted, calls follow the shape of the dose curve; as a rule, active = well fitted curve in the direction sought with a large enough effect; inconclusive = small, poorly fitted or top-dose-only effect, or another doubt; inactive = no such curve, though single readings can be large; an effect the other way counts as inactive or inconclusive.

For experiment [1], the system named is Zika virus NS2B-NS3 protease. Nature of the experiment: Primary screen GU AMC qHTS for Zika virus inhibitors (AID 1347154).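 Also: 0% = no-inhibitor control and -100% = no-enzyme control; nearly all actives have a fitted effect of over 70% in size.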 An outline of the steps:
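Fluorogenic AMC-substrate cleavage by noncovalent NS2B-NS3 protease complex (25 nM, pH 8.0 Tris buffer with Tween 20) followed for 15 minutes at room temperature (~20% conversion). Percent inhibition from ex340/em450 signal change, fitted by 4-parameter Hill equation.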

Experiment [2] is described as follows: qHTS to identify inhibitors of the type 1 interferon - major histocompatibility complex class I in skeletal muscle: primary screen against the NCATS Mechanism Interrogation Plate v5.0 (MIPE) Libary (AID 1347411).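 Also: plate controls were vehicle for no effect and reference inhibitor for full effect; nearly all actives have a fitted effect of over 65% in size.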 An outline of the steps:
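Seed engineered human myoblasts (HLA-B HiBit) in medium without dexamethasone containing 4 ng/ml IFN-beta; after 1 hr add compound titrations (top 46 uM final). Incubate 24 hrs at 37 C, lyse 10 min with HiBiT reagent, read luminescence.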

The nature of experiment [3]: Primary qHTS for small molecule stabilizers of the endoplasmic reticulum resident proteome: Secreted ER Calcium Modulated Protein (SERCaMP) assay (AID 1508630). Also: % is scaled to controls: 0 for no effect and ±100 for the full control effect. An outline of the steps: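 The SH-SY5Y reporter protocol was run at 3 concentrations up to 38.3 uM (primary) or 11 concentrations (follow-up): 16 h compound, 100 nM thapsigargin for 4 h, then extracellular luciferase luminescence.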

The target of experiment [4] is Cytochrome P450 2D6 (Homo sapiens) (UniProt P10635). The experiment can be described thus: Cytochrome P450 family 2 subfamily D member 6 (CYP2D6) small molecule antagonists: luciferase biochemical (cell-free) qHTS assay (AID 1645840; active = well fitted curve in the direction sought with a large enough effect in the repeat runs; an effect the other way counts as inactive or inconclusive; also: potency is read from the fitted curve at half-maximal effect; nearly all actives have a fitted effect of over 55% in size). An outline of the steps: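 P450-Glo CYP2D6 system: proluciferin substrate converted by enzyme to luciferin, read by luminescence proportional to activity. Enzyme-substrate mix with compound 10 min at room temperature, then NADPH regeneration 1 h before detection reagent.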
Chain of Cytochrome P450 2D6 (Homo sapiens) (P10635 whole entry, looked up): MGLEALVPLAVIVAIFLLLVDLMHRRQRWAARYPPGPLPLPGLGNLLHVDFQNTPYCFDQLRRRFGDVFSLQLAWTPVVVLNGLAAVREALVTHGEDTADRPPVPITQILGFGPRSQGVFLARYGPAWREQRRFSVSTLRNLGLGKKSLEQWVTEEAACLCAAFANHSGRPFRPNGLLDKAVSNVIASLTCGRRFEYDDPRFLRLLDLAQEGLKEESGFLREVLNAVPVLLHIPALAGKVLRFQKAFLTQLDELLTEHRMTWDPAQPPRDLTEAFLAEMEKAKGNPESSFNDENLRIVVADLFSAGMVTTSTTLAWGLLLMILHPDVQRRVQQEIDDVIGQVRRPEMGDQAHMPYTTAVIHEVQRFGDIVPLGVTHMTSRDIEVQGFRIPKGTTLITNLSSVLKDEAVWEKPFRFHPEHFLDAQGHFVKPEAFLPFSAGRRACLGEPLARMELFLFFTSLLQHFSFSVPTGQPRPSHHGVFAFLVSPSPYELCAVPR

In experiment [5] the target is Cytochrome P450 2C9 (Homo sapiens) (UniProt P11712). Nature of the experiment: Cytochrome P450 family 2 subfamily C member 9 (CYP2C9) small molecule antagonists: luciferase biochemical (cell-free) qHTS assay (AID 1645842; active = well fitted curve in the direction sought with a large enough effect in the repeat runs; an effect the other way counts as inactive or inconclusive; also: potency is read from the fitted curve at half-maximal effect; nearly all actives have a fitted effect of over 55% in size). An outline of the steps: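 P450-Glo CYP2C9 system: proluciferin substrate with enzyme in mix containing 0.4% BSA, 10 min at room temperature, then NADPH regeneration solution added and incubated 1 h at 37C. Detection reagent stopped reaction; luminescence read after 20 min as RLU.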
Chain of Cytochrome P450 2C9 (Homo sapiens) (P11712 whole entry, looked up): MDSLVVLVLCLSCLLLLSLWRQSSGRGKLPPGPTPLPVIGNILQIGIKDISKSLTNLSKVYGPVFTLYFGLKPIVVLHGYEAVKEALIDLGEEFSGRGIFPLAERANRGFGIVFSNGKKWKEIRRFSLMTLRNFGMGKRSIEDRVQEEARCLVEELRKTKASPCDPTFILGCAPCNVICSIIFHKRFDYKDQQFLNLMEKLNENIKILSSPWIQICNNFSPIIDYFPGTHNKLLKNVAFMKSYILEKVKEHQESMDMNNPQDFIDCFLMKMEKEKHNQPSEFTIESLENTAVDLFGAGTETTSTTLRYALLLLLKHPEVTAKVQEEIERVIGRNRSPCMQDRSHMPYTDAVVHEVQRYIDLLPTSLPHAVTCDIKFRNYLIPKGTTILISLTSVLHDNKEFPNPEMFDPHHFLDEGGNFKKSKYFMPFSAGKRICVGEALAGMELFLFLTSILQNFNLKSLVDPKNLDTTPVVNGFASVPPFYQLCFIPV

The target of experiment [6] is Glutathione peroxidase 1 (Homo sapiens) (UniProt P07203). Nature of the experiment: Primary qHTS Assay for Inhibitors of Recombinant Selenoprotein Glutathione Peroxidase 1 (GPX1) (AID 1845191). Also: nearly all actives have a fitted effect of over 65% in size. In short, it runs like this: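 NADPH consumption tracked by fluorescence at 340/450 nm between t=0 and t=15 min, room temperature. Final mix: 10 nM GPX1, 100 nM glutathione reductase, 1 mM GSH, 0.5 mM NADPH, 0.5 mM cumene hydroperoxide, 0.01% BSA; 30 min compound–enzyme preincubation.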
Chain of Glutathione peroxidase 1 (Homo sapiens) (P07203 whole entry, looked up): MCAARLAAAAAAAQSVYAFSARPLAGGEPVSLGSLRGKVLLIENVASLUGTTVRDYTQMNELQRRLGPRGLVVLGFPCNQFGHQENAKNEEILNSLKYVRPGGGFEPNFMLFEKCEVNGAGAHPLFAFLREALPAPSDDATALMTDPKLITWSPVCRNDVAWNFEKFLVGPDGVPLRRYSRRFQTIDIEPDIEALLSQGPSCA

Experiment [7] concerns the target Phospholipid hydroperoxide glutathione peroxidase GPX4 (Homo sapiens) (UniProt P36969). Nature of the experiment: Primary qHTS Assay for Inhibitors of Recombinant Selenoprotein Glutathione Peroxidase 4 (GPX4) (AID 1845192). Also: nearly all actives have a fitted effect of over 65% in size. Particulars: outcome: dose series up to 50 µM unless noted. An outline of the steps:
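NADPH consumption followed by fluorescence at 340/450 nm, t=0 and after 15 min at room temperature. Reaction started with cumene hydroperoxide (0.5 mM final) after 30 min compound–GPX4 preincubation; final 200 nM GPX4, 100 nM GR, 1 mM GSH, 0.5 mM NADPH.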

Experiment [8] in a line: qHTS drug screen for cell cycle checkpoint inhibitors in PARPi-resistant BRCA-mutant ovarian cancer cell lines. (AID 1963452; calls by dose curve). Particulars: PEO1/OlaR viability, CellTiter-Glo luminescence, 96 h, stronger effect = lower value. An outline of the steps: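 PEO1, PEO4 and PEO1/OlaR ovarian cancer cells, 600 per well, exposed 96 h at 37C to a dilution series. Viability read by CellTiter-Glo luminescence, normalized to DMSO and empty wells; activity summarized as Z-AUC.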

Experiment [9] can be described thus: NCATS anti-infectives library activity on HEK293 viability as a counter-qHTS vs the C. elegans viability qHTS (AID 1745854).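 Also: HEK293 cells exposed to compounds for 24 hr before the viability read; % is scaled to controls: 0 for no effect and ±100 for the full control effect.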 In short, it runs like this: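 Counter-screen for cytotoxicity: HEK293, 24 hr, 37C, compounds up to 41.7 uM final (a dilution series, 1:5). Readout CellTiter-Glo luminescence, 10 min RT. Digitonin control, […] uM final.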
[10] abbreviates: measured here: PEO1 parental Z-AUC.

Chain of Phospholipid hydroperoxide glutathione peroxidase GPX4 (Homo sapiens) (P36969 whole entry, looked up): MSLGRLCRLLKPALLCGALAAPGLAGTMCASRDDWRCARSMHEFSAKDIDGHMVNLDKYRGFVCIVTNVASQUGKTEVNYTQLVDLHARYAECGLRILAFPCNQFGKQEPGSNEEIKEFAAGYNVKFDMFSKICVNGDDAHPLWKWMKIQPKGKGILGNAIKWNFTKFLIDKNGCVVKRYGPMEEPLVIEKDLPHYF

In the case of `N#C/C(=C(/N)Sc1ccc(N)cc1)c1ccccc1C(F)(F)F`, the Potency result in [1], in experiment [2], in experiment [3], in experiment [6] and in experiment [7] was “inactive” each time. The Potency in [4] is 16.9 µM (active); in experiment [5], 9.52 µM (active). Moreover, the Z-AUC was -0.578 (inactive) in [8], -0.277 in [8] (setting [10]) and -0.614 in experiment [8] (measured here: PEO4 Z-AUC).
As to `CCCC[C@@H](C=O)NC(=O)[C@H](CC(C)C)NC(=O)OCc1ccccc1`, the Potency result in experiment [1], in experiment [2], in [3], in [6] and in experiment [7] was “inactive” throughout. The outcome in [9] was inactive. The Z-AUC was 1.25 (inactive) in [8], 0.731 in experiment [8] (setting [10]) and 0.856 in experiment [8] (measured here: PEO4 Z-AUC).
Take `CC(C)c1cc(/C=C(\C#N)C(=O)NCCCc2ccccc2)cc(C(C)C)c1O`: the Potency result in [1] was “inactive”.
The same measure, in the same setting: the same measure for `C[C@H](CCC(=O)NCC(=O)O)C1CC[C@H]2C3CC[C@@H]4C[C@H](O)CC[C@]4(C)C3C[C@H](O)[C@]12C` (some centres not stated): “inactive”; for `O=C1NN(C(=O)Nc2ccc(Br)cc2)C(c2ccccc2)C1c1ccccc1` (configuration not stated): “inactive”.
